An excerpt weighted towards active compounds, which were near 28% of everything screened.
CYP2C19 inh = blocks human cytochrome P450 2C19. CYP2C19 Supersomes, luciferin-H EGE luminescence, 30 min. P33261. inhibition, % at 5 µM. actives 21% (n = 96,000);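 active = CYP2C19 inhibition above a set limit at 5 µM in the primary screen, cut at about 50% in these data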;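 note: plate controls were negative control wells for no effect and 2.5 mM tranylcypromine positive control for full effect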
CYP2C19 activ = activators of human cytochrome P450 2C19; P33261; recombinant CYP2C19, luciferin-H EGE luminescence; hits give high values; 0 = fully inhibited enzyme, 1 = untreated enzyme; activation factor at 5 µM; 96,000 tested, under 10 active; AID 1025;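 active = activation factor of at least 2 at 5 µM in the primary screen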;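 note: 0 = wells with 2.5 mM tranylcypromine and 1 = vehicle-only wells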
Mac1 fbg inh = blocks human CD11b/CD18 adhesion to fibrinogen; P05107+P11215; K562 CD11b/CD18 adhesion to fibrinogen, ATPlite luminescence; Mn2+ added to activate the integrin; inhibition, % at 10 µM; actives 0.54% (n = 93,000); AID 1497;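 active = primary inhibition of 50% or more at 10 µM, then 40% or more on retest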
CYP2C9 inhib = human CYP2C9 inhibition. P11712. CYP2C9 Supersomes, luciferin-H conversion, luminescence. inhibition, % at 5 µM. actives 20% (n = 96,000);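 active = blocking of liver enzyme CYP2C9 beyond about 50% at 5 µM, limit read from the data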
Target sequence (P11712 whole entry, looked up): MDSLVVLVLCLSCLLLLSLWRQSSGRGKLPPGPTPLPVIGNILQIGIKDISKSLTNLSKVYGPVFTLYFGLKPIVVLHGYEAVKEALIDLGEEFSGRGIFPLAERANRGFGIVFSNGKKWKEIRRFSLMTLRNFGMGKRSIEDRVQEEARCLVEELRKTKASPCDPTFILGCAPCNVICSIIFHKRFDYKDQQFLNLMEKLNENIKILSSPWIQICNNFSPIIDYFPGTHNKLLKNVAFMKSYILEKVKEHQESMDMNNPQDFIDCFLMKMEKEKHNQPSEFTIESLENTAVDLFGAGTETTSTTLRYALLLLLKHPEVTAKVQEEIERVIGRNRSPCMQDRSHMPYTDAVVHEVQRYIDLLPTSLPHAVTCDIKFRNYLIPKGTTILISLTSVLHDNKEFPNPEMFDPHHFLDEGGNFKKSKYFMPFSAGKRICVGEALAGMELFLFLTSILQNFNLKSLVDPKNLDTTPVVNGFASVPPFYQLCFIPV
CYP2C9 activ = CYP2C9 (human) activation. activation factor at 5 µM. actives 1.4% (n = 96,000). recombinant CYP2C9, luciferin-H conversion, luminescence; hits give high values; factor 1 = untreated enzyme, 0 = blocked. P11712. AID 1024;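 active = activation factor of 2 or more for CYP2C9 at a 5 µM dose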;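 note: 0 = sulfaphenazole-blocked wells and 1 = vehicle-only wells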
CD11b adhes enh = CD11b/CD18-fibrinogen binding enhancement; K562 CD11b/CD18 adhesion to fibrinogen, ATPlite luminescence; P05107+P11215; activation, % at 10 µM; AID 1499; actives 0.07% (n = 93,000);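 active = 10 µM primary screen giving 50% or more activity, confirmed by 40% or more on retest at that dose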
* = called active by the depositor; / = no result shown.

SMILES | CYP2C19 inh | CYP2C19 activ | Mac1 fbg inh | CYP2C9 inhib | CYP2C9 activ | CD11b adhes enh
Cc1ccc(S(=O)(=O)Nc2ccc(S(=O)(=O)Nc3ncccn3)cc2)cc1 | 27 | 0.7 | 10 | 49 | 0.5 | 0
Cc1cc(C(=O)OCC(=O)NCCC(C)C)c2ccccc2n1 | 21 | 0.8 | / | -137 | 2.4* | /
Cc1ccc(NC2=NCC(=O)N2Cc2ccc3c(c2)OCO3)cc1 | 88* | 0.1 | 2 | 86* | 0.1 | 5
CCC1CCC(NC2CCCCNC2=O)CC1 (stereo unspecified) | -7 | 1.1 | 1 | -14 | 1.1 | -4
COc1cc(-n2nnnc2SCC(=O)N2CCN(c3ccc(F)cc3)CC2)c(OC)cc1Cl | -12 | 1.1 | 9 | 8 | 0.9 | 4
CN1CCN(c2oc(COc3ccc(-c4ccccc4)cc3)nc2C#N)CC1 | 55* | 0.4 | 13 | 20 | 0.8 | -2
CC(C)CCSc1nc(N)c(C#N)cc1C#N | 14 | 0.9 | / | 24 | 0.8 | /
COc1ccc(OC)c(Nc2nc(-c3sc(NC(=O)CC(C)C)nc3C)cs2)c1 | 28 | 0.7 | -8 | 78* | 0.2 | 22
COC(=O)c1ccc(N2CCN(S(=O)(=O)c3ccc4ccccc4c3)CC2)c([N+](=O)[O-])c1 | -7 | 1.1 | 28 | 1 | 1 | -2
O=S(=O)(c1ccc2c(c1)OCCO2)N1CCC(O)(c2ccc(Cl)cc2)CC1 | 98* | 0 | 82 | 12 | 0.9 | -5
O=C1COc2ccc(C(=O)CSc3nnc(Cc4cccs4)n3-c3ccc(Cl)cc3)cc2N1 | 17 | 0.8 | / | 29 | 0.7 | /
CCOc1ccc(N2C(=O)C(Cl)=C(Nc3ccccc3O)C2=O)cc1 | 14 | 0.9 | -16 | -4 | 1 | 5
CC(C)(C)C1CCc2onc(C(=O)Nc3cnn(Cc4ccc(F)cc4)c3)c2C1 (stereo unspecified) | 9 | 0.9 | -18 | 12 | 0.9 | 7
CS(=O)(=O)Nc1ccc(N2CCCCC2)c(Cl)c1 | 44 | 0.6 | / | 33 | 0.7 | /
CC1CCCCC1NC(=O)COC(=O)c1ccc(S(=O)(=O)N2CCOCC2)cc1 (stereo unspecified) | -1 | 1 | 3 | 4 | 1 | 0
C=CCn1c(NC(=O)c2ccc(Br)o2)c(S(=O)(=O)c2ccccc2)c2nc3ccccc3nc21 | 7 | 0.9 | 38 | 53* | 0.5 | -5
c1ccc(-c2ccc(-c3cn4c(n3)CCC4)cc2)cc1 | 10 | 0.9 | 29 | -4 | 1 | -1
O=C(COC(=O)c1ccccc1F)c1ccc(-n2nncc2-c2ccco2)cc1 | 34 | 0.7 | -7 | 45 | 0.5 | 5
COc1ccc(NS(=O)(=O)c2ccc3c(c2)CCC(=O)N3)c(OC)c1 | 22 | 0.8 | 9 | 14 | 0.9 | -3
COc1ccc(OC)c(C(=O)COC(=O)CNC(=O)C2CCCCC2)c1 | 22 | 0.8 | -11 | -35 | 1.3 | -1
Cc1ccc2nc(SCc3nnc(-c4ccccc4)o3)[nH]c2c1 | 30 | 0.7 | / | 51* | 0.5 | /
Cc1ccc(C(=O)CSC2=C(C#N)C(c3ccco3)C3=C(CC(C)(C)CC3=O)N2)cc1 (stereo unspecified) | 88* | 0.1 | -34 | 88* | 0.1 | -1
CCCC(=O)Nc1nnc(CC(=O)N2CCCC2)s1 | 5 | 0.9 | -18 | -21 | 1.2 | -2
COc1ccc(S(=O)(=O)NCCCN2CCOCC2)c2ccccc12 | 97* | 0 | -4 | -86 | 1.9 | 3
Cc1cc(C)cc(NC(=O)C2CCCC2)c1 | 33 | 0.7 | -4 | 12 | 0.9 | 6
SMILES | CYP2C19 inh | CYP2C19 activ | Mac1 fbg inh | CYP2C9 inhib | CYP2C9 activ | CD11b adhes enh
COc1ccc(-c2cc(-c3ccccc3)c(C#N)c(S(C)=O)n2)cc1 (stereo unspecified) | 47 | 0.5 | -18 | 68* | 0.3 | 0
CCCN1CCN(c2nc3c([nH]2)c(=N)ncn3CC(O)CO)CC1 (stereo unspecified) | 1 | 1 | 4 | 10 | 0.9 | -5
Cc1c(C(=O)N2CCOCC2)[nH]c2c1C(=O)CC(c1ccc(Cl)cc1)C2 (stereo unspecified) | 14 | 0.9 | / | 66* | 0.3 | /
O=C(CSc1nnc(-c2c[nH]c3ccccc23)o1)N1c2ccccc2CCc2ccccc21 | 79* | 0.2 | 36 | 92* | 0.1 | -2
Cc1cc(C(=O)NCCCN2CCCC2=O)cs1 | 7 | 0.9 | -55 | -6 | 1.1 | -1
CC(C)c1ccc(NC(=O)Nc2cc3sccc3n2C)cc1 | 8 | 0.9 | -11 | 8 | 0.9 | 61
CCNc1nc(N)nc(Oc2ccc(OCc3ccccc3)nn2)n1 | 76* | 0.2 | / | 7 | 0.9 | /
O=C(CSc1nc(SCC(=O)NCc2ccccc2)n(-c2ccccc2)n1)NCc1ccccc1 | 66* | 0.3 | 2 | 83* | 0.2 | -1
COc1ccccc1NS(=O)(=O)c1ccc(O)cc1 | 86* | 0.1 | 0 | -126 | 2.3* | -4
CCN(CC)S(=O)(=O)c1cccc(C(=O)N[C@H](C(=O)NCc2ccc(Cl)cc2)C(C)C)c1 | 29 | 0.7 | 2 | 97* | 0 | 2
CC(C)n1c(=S)[nH]c2ccccc21 | 29 | 0.7 | 3 | -202 | 3* | -5
Cc1nnsc1Sc1cccc(C(F)(F)F)c1 | -7 | 1.1 | -11 | -8 | 1.1 | -2
O=C(CSc1nnc(-c2ccccn2)n1Cc1ccco1)c1ccc(-c2ccccc2)cc1 | 0 | 1 | 11 | 28 | 0.7 | 1
O=C(COc1ccc(Cl)cc1Cl)NCc1ccncc1 | 100* | 0 | -7 | 95* | 0 | -4
Cc1ccc(CNC(=O)C2CCN(S(=O)(=O)c3c(C)noc3C)CC2)cc1 | -8 | 1.1 | -6 | -14 | 1.1 | -5
O=C(Nc1cccc2cccc(NC(=O)c3ccco3)c12)c1ccco1 | 69* | 0.3 | 3 | -4 | 1 | 11
COc1ccc(C)cc1NC(=O)CSc1nnc(COc2ccc(C)cc2)n1Cc1ccco1 | 6 | 0.9 | -14 | 10 | 0.9 | -2
Cc1cc(=O)oc(C)c1C(=O)OCC(=O)c1ccc2ccccc2c1 | 63* | 0.4 | 22 | 4 | 1 | -4
CCC(=O)Nc1cccc(-n2nnnc2SCC(=O)NCc2ccco2)c1 | 58* | 0.4 | -7 | -132 | 2.3* | -1
CC(C)(C)c1ccc(C(=O)NNC(=O)Cc2cccc3ccccc23)cc1 | 17 | 0.8 | -22 | 58* | 0.4 | 1
O=C(Nc1ccccc1C(=O)N1CCOCC1)c1ccncc1 | -10 | 1.1 | -16 | -9 | 1.1 | 5
CCOc1ccc(C(=O)NCc2cccnc2)cc1 | 44 | 0.6 | 11 | 8 | 0.9 | 5
COc1ccc(C2C(C#N)=C(N)N(c3sc4c(c3C#N)CCCC4)C3=C2C(=O)CC(C)(C)C3)cc1 (stereo unspecified) | 17 | 0.8 | 7 | 42 | 0.6 | 16
O=C(Cn1cc(C(F)(F)F)ccc1=O)N1CCN(S(=O)(=O)c2ccc(Cl)cc2)CC1 | 2 | 1 | -28 | 5 | 0.9 | 3
CCOC(=O)N1CCC(n2c(SCC(=O)Nc3nccs3)nc3ccsc3c2=O)CC1 | 26 | 0.7 | -6 | 61* | 0.4 | -1

Assay outcomes as filed in PubChem BioAssay.
